Bioassay records from PubChem.
CYP2C9 inhib: blockers of cytochrome P450 2C9 activity – biochemical, luminescence, ADME assay, primary screen; inhibition, % at 5 µM; 20% of 96,000 active; AID 777, 2007; CYP2C9 Supersomes, luciferin-H conversion; P11712;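 active = blocking of liver enzyme CYP2C9 beyond about 50% at 5 µM, limit read from the data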
CYP2C9 activ: human CYP2C9 activators, primary screen, biochemical, luminescence | 1.4% of 96,000 active | recombinant CYP2C9, luciferin-H conversion; active compounds read high; factor 1 = untreated enzyme, 0 = blocked | activation factor at 5 µM | Cytochrome P450 2C9 (Homo sapiens), P11712;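 active = activation factor of 2 or more for CYP2C9 at a 5 µM dose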;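 also: 0 = sulfaphenazole-blocked wells and 1 = vehicle-only wells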
CYP2C19 activ: human CYP2C19 activators, primary screen, biochemical, luminescence; recombinant CYP2C19, luciferin-H EGE luminescence; active compounds read high; 0 = fully inhibited enzyme, 1 = untreated enzyme; activation factor at 5 µM; 96,000 tested, under 10 active; AID 1025, 2008;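 active = activation factor of at least 2 at 5 µM in the primary screen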;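 also: 0 = wells with 2.5 mM tranylcypromine and 1 = vehicle-only wells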
Target sequence (P33261 whole entry, looked up): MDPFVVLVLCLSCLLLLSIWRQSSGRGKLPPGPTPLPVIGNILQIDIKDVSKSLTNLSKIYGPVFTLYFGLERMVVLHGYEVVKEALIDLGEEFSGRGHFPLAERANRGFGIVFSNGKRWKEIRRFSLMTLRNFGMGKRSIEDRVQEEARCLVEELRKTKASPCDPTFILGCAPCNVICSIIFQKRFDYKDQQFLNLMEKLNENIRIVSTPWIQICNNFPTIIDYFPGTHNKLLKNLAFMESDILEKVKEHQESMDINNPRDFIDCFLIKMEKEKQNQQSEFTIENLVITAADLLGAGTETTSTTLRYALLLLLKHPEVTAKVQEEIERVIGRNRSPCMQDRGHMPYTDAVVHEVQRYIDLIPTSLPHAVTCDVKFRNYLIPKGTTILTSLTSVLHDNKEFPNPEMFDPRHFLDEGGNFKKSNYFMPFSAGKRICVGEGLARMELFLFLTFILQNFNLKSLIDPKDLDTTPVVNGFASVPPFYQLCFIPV
PTK2B oligo ant: antagonists of Pyk2 self-association, primary screen, Q293 cells, FERM NanoBiT luminescence, HTS; active compounds read low; z-score (the deposit names both 25 µM and 10 µM); Protein-tyrosine kinase 2-beta (Homo sapiens), Q14289; 0.83% of 99,000 active;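 active = Z-score of -3 or lower, scaled per plate to the spread of control and sample wells; inactive = z-score above -3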;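 also: negative z-score means lost luminescence so less FERM oligomerization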
Cav3 T inh: Cav3.2 calcium influx blockers – cell-based, Fluo-4 calcium fluorescence, FDSS, MLSMR library, primary screen. Cav3.2-expressing cells; active compounds read low. B-score at 10 µM. Voltage-dependent T-type calcium channel subunit alpha-1H (Homo sapiens), O95180. 4% of 100,000 active. AID 449739, 2010;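 active = single-dose well whose peak fluorescence ratio is a statistical outlier from its plate by either plate-standardised score or position-corrected B-score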
CYP2C19 inhib: blockers of cytochrome P450 2C19 activity – biochemical, luminescence, ADME assay, primary screen | P33261 | CYP2C19 Supersomes, luciferin-H EGE luminescence, 30 min | inhibition, % at 5 µM | 21% of 96,000 active;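 active = CYP2C19 inhibition above a set limit at 5 µM in the primary screen, cut at about 50% in these data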;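 also: plate controls were negative control wells for no effect and 2.5 mM tranylcypromine positive control for full effect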
* marks the source's active call; other numbers are inactive results; nt = not tested or not shown. Shown are actives, neighbours in structure and some others; about 27% of the full set was active somewhere.

SMILES	CYP2C9 inhib	CYP2C9 activ	CYP2C19 activ	PTK2B oligo ant	Cav3 T inh	CYP2C19 inhib
COc1ccc(N=C2C(=Nc3ccc(OC)cc3)N(c3ccc(OC)cc3)C(=S)N2c2ccccc2)cc1	77.9*	0.2	1	-0.42	-2.95	4.1
COc1ccc(C)cc1S(=O)(=O)N(C)CC(=O)NC1CC1	14.3	0.9	1	-0.16	-4.95	2.8
Cc1ccc(N2CCN(C(=O)c3ccccc3NC(=O)C3CC=CCC3C(=O)O)CC2)cc1 (configuration not stated)	36.8	0.6	0.5	0.21	-0.0646	51.5*
C[C@@H]1NC(=O)[C@H](CCC(N)=O)NC(=O)c2cc([N+](=O)[O-])cc(I)c2NCC[C@@H](C(N)=O)NC1=O	nt	nt	nt	nt	-0.00446	nt
CCN(CC)P1(=O)OC(c2cc(OC)c(OC)c(OC)c2)=Nc2c1c(C)nn2-c1ccccc1 (configuration not stated)	96.4*	0	0.2	3.69	-1.63	78.4*
O=C(CSc1cccc2cccnc12)NCc1ccco1	-47.3	1.5	0.9	1.78	nt	6.3
COc1ccc(NC2CC(=O)N(c3cccc(C)c3)C2=O)cc1 (configuration not stated)	12.6	0.9	0.4	-0.96	-0.0231	59.9*
COc1ccc(C2CC(c3cccc(C)c3)n3nc(N)nc3N2)cc1 (configuration not stated)	-0.6	1	0.8	nt	2.19	16.9
O=C(Oc1cccc(Nc2ncnc3ccccc23)c1)c1ccccc1Cl	57.2*	0.4	0.9	-1.54	-5.4*	13.9
NC(=O)CSc1ncnc2c1oc1ccccc12	4.6	1	1	nt	0.789	-1.0
Cc1ccc(NC(=O)CCC(=O)NNC(=O)Cc2ccccc2)cc1C	-10.1	1.1	0.7	-0.76	nt	25.3
Cn1cccc1C(=O)OCC(=O)Nc1cc(C(C)(C)C)nn1-c1ccccc1	49.6	0.5	0.9	-1.14	-0.465	8.6
Cc1nc2ccccc2cc1C(=O)N/N=C/c1ccco1	nt	nt	nt	0.71	nt	nt
CCOC(=O)C1CCN(S(=O)(=O)c2ccc(C)cc2)CC1	26.7	0.7	0.2	0.42	nt	81.1*
O=C(COC(=O)c1cc(S(=O)(=O)NCc2ccccc2)ccc1O)NCc1ccccc1	45.5	0.5	0.9	1.23	-1.81	8.1
COc1ccc(-c2oc3ncn(CCN4CCOCC4)c(=N)c3c2-c2ccc(OC)cc2)cc1	13.3	0.9	0.4	-1.36	-0.449	62.8*
CC1(c2ccc(Cl)cc2)NC(=O)N(CC(=O)NC(=O)NCc2ccco2)C1=O (configuration not stated)	66.7*	0.3	0.3	-0.37	-1.41	66.2*
Clc1ccc(-c2nn3c(-c4ccccc4)nnc3s2)cc1	40.3	0.6	0.2	0.2	0.131	80.9*
O=C(Nc1ncc(C(F)(F)F)cc1Cl)C1COc2ccccc2O1 (configuration not stated)	20.7	0.8	0.2	0.75	-0.559	80.1*
O=S(=O)(c1ccc2c(c1)OCCO2)N1CCN(c2cccc(Cl)c2)CC1	57.9*	0.4	0.1	-3.9*	nt	88.9*
COC(=O)c1ccc(COc2ncnc3c(Cl)cc(Cl)cc23)o1	61.5*	0.4	0.6	0.21	-0.457	44.0
CCCn1c2c(c(O)c(C(=O)Nc3ccc(OC)cc3)c1=O)CCCC2	79.2*	0.2	0.9	-1.36	-0.98	6.5
CCOc1cc(C(=S)N2CCCCC2)ccc1OCC(=O)NCc1ccccc1	82.8*	0.2	0.4	1.18	-0.228	57.8*
Cc1noc(NS(=O)(=O)c2ccc(NC(=O)CSc3n[nH]c(-c4ccccc4)n3)cc2)c1C	28.1	0.7	1	2.81	-0.636	1.1
N/N=c1\sc2ccccc2n1-c1ccccc1	10.3	0.9	0.6	0.41	-1.4	35.8
SMILES	CYP2C9 inhib	CYP2C9 activ	CYP2C19 activ	PTK2B oligo ant	Cav3 T inh	CYP2C19 inhib
Cn1c2ccccc2c2cnn(CC(=O)O)c(=O)c21	8.2	0.9	1	0.79	0.057	0.9
CC1CCCCC1NS(=O)(=O)c1ccc(S(=O)(=O)N2CCN(CCC#N)CC2)cc1 (configuration not stated)	45.0	0.6	0.5	nt	0.112	52.4*
CSc1nc(-c2ccccc2)nc(N)c1C(C)=O	62.7*	0.4	0.6	nt	nt	38.4
CCc1ccccc1Nc1nc(N)nc(CSCC(=O)c2cc(C)n(C)c2C)n1	66.2*	0.3	0.1	-0.26	-0.322	85.1*
CC(=O)OC1(C(F)(F)F)Oc2ccccc2NC1=O (configuration not stated)	15.6	0.8	0.5	-0.86	-0.0335	53.2*
CN1CCN(C(=O)CN(Cc2ccc(Cl)cc2)S(C)(=O)=O)CC1	0.3	1	0.3	0.23	0.279	69.3*
O=S(=O)(c1cccc(F)c1)N1CCN(Cc2ccc3c(c2)OCO3)CC1	85.8*	0.1	0.1	-0.12	nt	91.0*
CC1CCC2(CC1)NC(=S)N(c1ccccc1)N2 (configuration not stated)	9.1	0.9	0.5	0.64	0.566	54.2*
CC(=O)Nc1coc2ccc(Br)cc12	10.0	0.9	1	0.84	-0.855	1.6
COC(=O)c1cc(O)c(O)c(O)c1	nt	nt	nt	nt	1.39	nt
O=C(CC(c1ccccc1)C1CCCCC1=O)c1ccco1 (configuration not stated)	nt	nt	nt	0.13	0.0224	nt
CCCn1nc(C(=O)Nc2ccc(S(=O)(=O)Nc3nccs3)cc2)c2ccccc2c1=O	59.5*	0.4	0.9	-1.72	0.441	5.2
O=C(CCC(=O)N1CCc2ccccc21)Nc1ccccc1	36.9	0.6	0.1	1.38	0.616	92.5*
N=c1c(C(=O)NCc2ccc(F)cc2)cc2c(=O)n3ccccc3nc2n1Cc1cccnc1	19.9	0.8	0.9	-0.86	-0.458	7.3
Clc1ccc(Cn2ncc3c(NCc4ccco4)ncnc32)c(Cl)c1	-180.3	2.8*	0.8	nt	-5.78*	22.0
CCCC1(CCC)NC(=O)N(CC(=O)c2cc(C)n(-c3ccc4c(c3)OCO4)c2C)C1=O	nt	nt	nt	-1.23	nt	nt
CCCC(=O)Nc1nnc(CC(=O)N2CCCC2)s1	-20.7	1.2	0.9	-0.2	0.546	5.2
CCOCC(=O)Nc1cccc(OC)c1	nt	nt	nt	0.41	0.025	nt
COc1ccc(-c2oc3ncnc(NCCN4CCOCC4)c3c2-c2ccc(OC)cc2)cc1	30.2	0.7	0.8	-1.47	1.03	22.6
N#C/C(=C\c1c(N2CCC(C(N)=O)CC2)nc2ccccn2c1=O)S(=O)(=O)c1ccccc1	78.8*	0.2	0.7	-1.21	0.665	25.7
O=C(OCCOc1ccc(Br)cc1)c1cnccn1	-6.0	1.1	0.4	0.92	0.187	61.6*
Cn1c(SCC(=O)NC(C)(C)C)nnc1-c1cnccn1	17.9	0.8	0.9	0.5	-0.315	7.9
CC1CCN(C(=O)CSc2nnc(CNC(=O)COc3ccc(Cl)cc3)o2)CC1	57.3*	0.4	0.3	1.79	-0.729	67.2*
Cc1ccc(CNC(=O)CCOc2ccc(C(C)(C)C)cc2)cc1	24.5	0.8	0.7	0.52	-1.1	25.8
